# Source: paper PMC7862700, “An all-to-all approach to the identification of sequence-specific readers for epigenetic DNA modifications on cytosine”
# Assays:
# Assay in all cases: DAPPL (digital affinity profiling via proximity ligation, sequencing); 10 mM Tris-HCl pH 7.5, 50 mM NaCl, 1 mM DTT, 4% glycerol, room temperature, 30 min; GST-TFs on glutathione beads, 16-mer random dsDNA library, 0.1% formaldehyde crosslink after washing; high values mean tight binding
# FLI1 = molecular target: T1, FLI1 (Homo sapiens, UniProt Q01543 1-452); conditions: protein: recombinant; tags: N-terminal GST; dsDNA, one strand shown
# T1 sequence: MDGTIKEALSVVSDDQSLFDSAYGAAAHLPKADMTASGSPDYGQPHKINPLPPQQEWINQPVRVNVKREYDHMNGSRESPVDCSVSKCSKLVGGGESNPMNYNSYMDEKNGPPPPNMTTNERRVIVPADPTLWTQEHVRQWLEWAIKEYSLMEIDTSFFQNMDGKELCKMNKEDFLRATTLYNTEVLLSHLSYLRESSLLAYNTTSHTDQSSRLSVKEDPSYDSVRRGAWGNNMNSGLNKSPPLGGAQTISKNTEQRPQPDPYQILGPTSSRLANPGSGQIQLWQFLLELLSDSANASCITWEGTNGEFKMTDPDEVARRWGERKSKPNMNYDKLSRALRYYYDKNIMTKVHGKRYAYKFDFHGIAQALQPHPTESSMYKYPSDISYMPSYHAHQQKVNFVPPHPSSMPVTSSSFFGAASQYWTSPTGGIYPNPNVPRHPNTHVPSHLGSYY
# In short: (§1)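 Human transcription factors carrying a GST fusion were produced in yeast, bound to glutathione beads, tagged with DNA barcodes and pooled together with a tag-only sample. Each pool was held with 200 nmole of a random double-stranded 16-mer DNA library in Tris/NaCl/DTT/glycerol buffer for 30 min at room temperature, then washed, crosslinked in 0.1% formaldehyde, proximity-ligated with BsaI/T4 ligase (1 h, 37 °C), PCR-amplified and sequenced on an Illumina NextSeq500. Binding signal is the read frequency of each hexamer for a given factor divided by its frequency in the tag-only sample.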
# ELK1 = molecular target: T2, ELK1 (Homo sapiens, UniProt P19419 1-428); conditions: protein: recombinant; tags: N-terminal GST; dsDNA, one strand shown
# T2 sequence: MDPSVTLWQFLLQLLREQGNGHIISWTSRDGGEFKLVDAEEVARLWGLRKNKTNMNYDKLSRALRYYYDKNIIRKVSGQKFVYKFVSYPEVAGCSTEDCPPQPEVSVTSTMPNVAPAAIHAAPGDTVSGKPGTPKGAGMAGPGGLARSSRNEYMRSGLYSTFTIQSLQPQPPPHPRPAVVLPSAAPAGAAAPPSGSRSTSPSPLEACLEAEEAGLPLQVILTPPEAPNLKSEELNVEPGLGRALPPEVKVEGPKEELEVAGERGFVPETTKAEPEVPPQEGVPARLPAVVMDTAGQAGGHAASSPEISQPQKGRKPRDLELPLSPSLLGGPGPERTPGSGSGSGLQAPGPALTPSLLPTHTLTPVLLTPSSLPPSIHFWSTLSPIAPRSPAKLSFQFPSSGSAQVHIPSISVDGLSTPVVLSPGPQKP
# In short: as §1
# GABPA = molecular target: T3, GABPA (Homo sapiens, UniProt Q06546 1-454); conditions: protein: recombinant; tags: N-terminal GST; dsDNA, one strand shown
# T3 sequence: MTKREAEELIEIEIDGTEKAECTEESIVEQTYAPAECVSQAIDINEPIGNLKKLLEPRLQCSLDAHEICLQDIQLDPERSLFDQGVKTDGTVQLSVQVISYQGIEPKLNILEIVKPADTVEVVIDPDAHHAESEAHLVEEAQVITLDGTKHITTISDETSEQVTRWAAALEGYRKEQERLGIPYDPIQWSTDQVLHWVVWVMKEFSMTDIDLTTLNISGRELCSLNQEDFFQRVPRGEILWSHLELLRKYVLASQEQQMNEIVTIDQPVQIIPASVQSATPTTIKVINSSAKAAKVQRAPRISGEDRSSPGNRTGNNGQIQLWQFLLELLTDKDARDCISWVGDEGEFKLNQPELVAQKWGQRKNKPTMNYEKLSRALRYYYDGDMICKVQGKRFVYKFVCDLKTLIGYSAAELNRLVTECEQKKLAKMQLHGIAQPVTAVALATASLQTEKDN
# In short: as §1
# ERG = molecular target: T4, ERG (Homo sapiens, UniProt P11308 1-479); conditions: protein: recombinant; tags: N-terminal GST; dsDNA, one strand shown
# T4 sequence: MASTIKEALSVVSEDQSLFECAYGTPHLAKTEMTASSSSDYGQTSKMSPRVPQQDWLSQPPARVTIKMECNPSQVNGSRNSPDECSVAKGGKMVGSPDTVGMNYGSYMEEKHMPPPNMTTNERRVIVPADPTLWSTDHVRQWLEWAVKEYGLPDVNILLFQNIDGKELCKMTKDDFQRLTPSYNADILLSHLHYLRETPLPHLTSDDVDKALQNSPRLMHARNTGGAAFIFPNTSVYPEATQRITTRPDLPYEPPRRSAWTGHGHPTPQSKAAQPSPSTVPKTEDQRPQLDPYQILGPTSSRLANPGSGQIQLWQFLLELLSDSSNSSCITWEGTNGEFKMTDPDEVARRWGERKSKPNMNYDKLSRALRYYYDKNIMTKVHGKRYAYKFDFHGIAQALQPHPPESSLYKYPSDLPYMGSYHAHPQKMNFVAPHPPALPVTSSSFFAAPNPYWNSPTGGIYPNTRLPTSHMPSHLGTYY
# In short: as §1
# ELF1 = ELF1 (Homo sapiens, UniProt P32519 1-619); conditions: protein: recombinant; tags: N-terminal GST; dsDNA, one strand shown
# Sequence of ELF1 (P32519 whole entry): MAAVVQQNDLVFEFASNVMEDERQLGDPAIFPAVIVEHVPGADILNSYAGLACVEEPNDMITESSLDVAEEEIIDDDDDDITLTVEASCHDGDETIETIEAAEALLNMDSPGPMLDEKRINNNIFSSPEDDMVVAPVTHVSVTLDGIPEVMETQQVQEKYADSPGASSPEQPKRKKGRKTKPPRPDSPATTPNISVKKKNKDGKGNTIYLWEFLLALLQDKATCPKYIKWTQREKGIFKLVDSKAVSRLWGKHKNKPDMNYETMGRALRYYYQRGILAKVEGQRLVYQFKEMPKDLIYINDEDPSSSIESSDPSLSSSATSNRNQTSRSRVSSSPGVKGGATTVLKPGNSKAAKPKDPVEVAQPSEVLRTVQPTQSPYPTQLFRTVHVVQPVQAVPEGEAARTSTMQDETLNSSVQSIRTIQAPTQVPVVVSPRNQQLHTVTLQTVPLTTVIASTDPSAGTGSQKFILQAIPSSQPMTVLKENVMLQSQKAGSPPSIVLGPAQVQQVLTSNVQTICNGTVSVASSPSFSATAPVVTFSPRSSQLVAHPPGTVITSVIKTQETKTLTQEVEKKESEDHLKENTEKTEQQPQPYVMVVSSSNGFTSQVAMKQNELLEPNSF
# In short: as §1
# EHF = molecular target: T5, EHF (Homo sapiens, UniProt Q9NZC4 1-300); conditions: protein: recombinant; tags: N-terminal GST; dsDNA, one strand shown
# T5 sequence: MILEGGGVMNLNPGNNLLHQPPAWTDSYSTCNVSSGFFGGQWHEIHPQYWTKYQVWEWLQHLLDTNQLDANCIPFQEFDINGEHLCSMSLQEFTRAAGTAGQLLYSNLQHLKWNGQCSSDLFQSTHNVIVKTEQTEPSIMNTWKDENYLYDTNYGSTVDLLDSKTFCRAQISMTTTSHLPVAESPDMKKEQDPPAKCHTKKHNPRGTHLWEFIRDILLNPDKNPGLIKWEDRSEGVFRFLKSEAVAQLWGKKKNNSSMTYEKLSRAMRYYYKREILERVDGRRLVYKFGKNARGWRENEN
# In short: as §1
# SPI1 = SPI1 (Homo sapiens, UniProt P17947 1-270); conditions: protein: recombinant; tags: N-terminal GST; dsDNA, one strand shown
# In short: as §1
# SPIB = SPIB (Homo sapiens, UniProt Q01892 1-262); conditions: protein: recombinant; tags: N-terminal GST; dsDNA, one strand shown
# Sequence of SPIB (Q01892 whole entry): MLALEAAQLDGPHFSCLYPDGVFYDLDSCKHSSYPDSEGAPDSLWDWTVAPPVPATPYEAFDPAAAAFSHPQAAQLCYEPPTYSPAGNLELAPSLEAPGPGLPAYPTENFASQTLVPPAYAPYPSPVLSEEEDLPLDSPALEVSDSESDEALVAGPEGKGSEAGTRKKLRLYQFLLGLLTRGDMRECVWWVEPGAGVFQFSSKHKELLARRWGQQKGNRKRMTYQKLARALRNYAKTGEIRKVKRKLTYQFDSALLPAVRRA
# In short: as §1
# ELK3 = molecular target: T6, ELK3 (Homo sapiens, UniProt P41970 1-407); conditions: protein: recombinant; tags: N-terminal GST; dsDNA, one strand shown
# T6 sequence: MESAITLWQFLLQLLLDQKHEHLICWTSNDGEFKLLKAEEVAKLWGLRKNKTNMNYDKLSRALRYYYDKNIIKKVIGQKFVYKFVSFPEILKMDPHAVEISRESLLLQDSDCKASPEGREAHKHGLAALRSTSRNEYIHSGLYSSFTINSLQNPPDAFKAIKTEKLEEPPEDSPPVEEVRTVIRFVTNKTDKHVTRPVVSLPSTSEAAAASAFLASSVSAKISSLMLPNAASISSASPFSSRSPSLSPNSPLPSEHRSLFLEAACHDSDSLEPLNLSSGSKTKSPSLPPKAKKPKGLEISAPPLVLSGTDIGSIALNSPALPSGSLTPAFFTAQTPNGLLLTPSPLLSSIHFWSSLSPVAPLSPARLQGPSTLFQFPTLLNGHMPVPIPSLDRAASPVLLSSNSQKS
# In short: as §1
# FEV = molecular target: T7, FEV (Homo sapiens, UniProt Q99581 1-238); conditions: protein: recombinant; tags: N-terminal GST; dsDNA, one strand shown
# T7 sequence: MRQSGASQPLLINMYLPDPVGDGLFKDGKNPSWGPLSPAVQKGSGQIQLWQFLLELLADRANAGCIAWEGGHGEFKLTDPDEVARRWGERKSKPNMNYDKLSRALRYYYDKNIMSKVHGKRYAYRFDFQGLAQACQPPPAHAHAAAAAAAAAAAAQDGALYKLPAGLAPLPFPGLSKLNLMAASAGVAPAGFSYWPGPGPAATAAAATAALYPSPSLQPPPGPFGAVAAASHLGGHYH
# In short: as §1
# ETV5 = ETV5 (Homo sapiens, UniProt P41161 1-510); conditions: protein: recombinant; tags: N-terminal GST; dsDNA, one strand shown
# Sequence of ETV5 (P41161 whole entry): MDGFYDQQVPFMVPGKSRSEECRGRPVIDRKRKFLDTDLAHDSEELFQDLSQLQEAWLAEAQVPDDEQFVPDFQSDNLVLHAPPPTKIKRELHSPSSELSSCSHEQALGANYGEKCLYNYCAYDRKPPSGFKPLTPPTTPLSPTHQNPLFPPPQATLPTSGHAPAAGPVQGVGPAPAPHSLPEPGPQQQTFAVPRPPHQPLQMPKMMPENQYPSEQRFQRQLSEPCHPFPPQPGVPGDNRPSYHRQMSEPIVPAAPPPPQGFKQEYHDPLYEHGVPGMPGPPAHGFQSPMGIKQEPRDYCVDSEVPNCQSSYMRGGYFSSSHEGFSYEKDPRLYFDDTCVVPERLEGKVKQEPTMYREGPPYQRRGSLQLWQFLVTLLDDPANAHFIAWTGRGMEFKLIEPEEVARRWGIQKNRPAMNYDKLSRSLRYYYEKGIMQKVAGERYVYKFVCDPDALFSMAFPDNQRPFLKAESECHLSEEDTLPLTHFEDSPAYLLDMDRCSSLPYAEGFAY
# In short: as §1
# HSF1 = HSF1 (Homo sapiens, UniProt Q00613 1-529); conditions: protein: recombinant; tags: N-terminal GST; chain copies: 3; dsDNA, one strand shown
# Sequence of HSF1 (Q00613 whole entry): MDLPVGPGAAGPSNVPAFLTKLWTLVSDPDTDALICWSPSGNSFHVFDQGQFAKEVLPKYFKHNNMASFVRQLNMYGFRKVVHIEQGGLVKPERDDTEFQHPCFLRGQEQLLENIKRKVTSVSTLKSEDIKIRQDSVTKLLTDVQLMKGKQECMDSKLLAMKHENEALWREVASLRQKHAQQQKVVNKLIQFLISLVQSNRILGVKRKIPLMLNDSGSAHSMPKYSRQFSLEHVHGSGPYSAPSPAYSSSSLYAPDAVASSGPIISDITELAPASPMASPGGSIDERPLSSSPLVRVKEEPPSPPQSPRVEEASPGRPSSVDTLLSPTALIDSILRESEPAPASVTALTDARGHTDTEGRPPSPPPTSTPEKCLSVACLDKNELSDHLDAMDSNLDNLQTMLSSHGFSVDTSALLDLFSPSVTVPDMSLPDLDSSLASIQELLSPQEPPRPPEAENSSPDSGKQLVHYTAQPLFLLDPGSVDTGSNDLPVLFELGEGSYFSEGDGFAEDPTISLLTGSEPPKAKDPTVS
# In short: as §1
# SPIC = molecular target: T8, SPIC (Homo sapiens, UniProt Q8N5J4 1-248); conditions: protein: recombinant; tags: N-terminal GST; dsDNA, one strand shown
# T8 sequence: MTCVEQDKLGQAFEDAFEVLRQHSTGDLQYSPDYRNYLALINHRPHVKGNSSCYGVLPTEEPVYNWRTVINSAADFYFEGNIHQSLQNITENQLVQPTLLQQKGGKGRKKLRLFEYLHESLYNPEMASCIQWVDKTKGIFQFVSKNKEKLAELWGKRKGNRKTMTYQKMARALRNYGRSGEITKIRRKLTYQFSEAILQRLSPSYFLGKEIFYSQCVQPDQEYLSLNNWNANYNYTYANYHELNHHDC
# In short: as §1
# ELF4 = ELF4 (Homo sapiens, UniProt Q99607 1-663); conditions: protein: recombinant; tags: N-terminal GST; dsDNA, one strand shown
# Sequence of ELF4 (Q99607 whole entry): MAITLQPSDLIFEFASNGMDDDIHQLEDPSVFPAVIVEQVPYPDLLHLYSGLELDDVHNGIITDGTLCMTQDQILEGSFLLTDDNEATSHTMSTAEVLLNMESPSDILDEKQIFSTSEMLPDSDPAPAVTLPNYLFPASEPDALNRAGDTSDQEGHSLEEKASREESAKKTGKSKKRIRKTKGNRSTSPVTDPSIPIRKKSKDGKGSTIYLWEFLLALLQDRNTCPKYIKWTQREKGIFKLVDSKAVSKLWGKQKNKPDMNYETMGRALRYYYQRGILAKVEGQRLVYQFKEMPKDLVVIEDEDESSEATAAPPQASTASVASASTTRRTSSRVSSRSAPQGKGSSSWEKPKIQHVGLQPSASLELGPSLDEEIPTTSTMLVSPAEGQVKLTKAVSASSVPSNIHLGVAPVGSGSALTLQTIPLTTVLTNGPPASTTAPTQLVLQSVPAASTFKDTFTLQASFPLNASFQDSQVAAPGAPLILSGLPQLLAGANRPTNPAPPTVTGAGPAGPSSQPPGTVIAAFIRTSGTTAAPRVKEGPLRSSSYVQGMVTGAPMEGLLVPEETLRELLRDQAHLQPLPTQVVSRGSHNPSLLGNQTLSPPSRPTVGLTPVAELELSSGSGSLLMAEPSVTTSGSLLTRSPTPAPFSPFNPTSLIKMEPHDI
# In short: as §1
# ELK4 = molecular target: T9, ELK4 (Homo sapiens, UniProt P28324-2 1-405); conditions: protein: recombinant; tags: N-terminal GST; dsDNA, one strand shown
# T9 sequence: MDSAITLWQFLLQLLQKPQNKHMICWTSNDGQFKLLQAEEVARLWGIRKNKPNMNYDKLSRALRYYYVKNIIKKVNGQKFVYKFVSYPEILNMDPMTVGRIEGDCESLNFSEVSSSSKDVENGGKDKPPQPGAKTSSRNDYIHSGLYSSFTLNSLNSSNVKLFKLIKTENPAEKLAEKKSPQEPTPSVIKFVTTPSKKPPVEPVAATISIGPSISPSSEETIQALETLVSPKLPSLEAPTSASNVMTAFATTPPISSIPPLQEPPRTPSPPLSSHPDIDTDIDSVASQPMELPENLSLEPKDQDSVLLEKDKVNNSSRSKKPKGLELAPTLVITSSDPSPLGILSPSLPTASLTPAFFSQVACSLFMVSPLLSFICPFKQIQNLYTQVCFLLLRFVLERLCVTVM
# In short: as §1
# ETV2 = molecular target: T10, ETV2 (Homo sapiens, UniProt O00321 1-342); conditions: protein: recombinant; tags: N-terminal GST; dsDNA, one strand shown
# T10 sequence: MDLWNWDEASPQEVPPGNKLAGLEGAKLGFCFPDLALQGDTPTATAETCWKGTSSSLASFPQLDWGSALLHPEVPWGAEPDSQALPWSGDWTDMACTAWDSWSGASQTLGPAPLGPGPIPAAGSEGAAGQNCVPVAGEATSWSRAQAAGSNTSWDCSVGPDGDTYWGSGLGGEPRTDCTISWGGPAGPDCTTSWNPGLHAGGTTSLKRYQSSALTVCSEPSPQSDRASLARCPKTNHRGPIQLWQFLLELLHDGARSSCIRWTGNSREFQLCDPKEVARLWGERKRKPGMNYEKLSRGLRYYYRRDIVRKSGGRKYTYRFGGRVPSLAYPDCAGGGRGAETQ
# In short: as §1
# ELF3 = molecular target: T11, ELF3 (Homo sapiens, UniProt P78545 1-371); conditions: protein: recombinant; tags: N-terminal GST; dsDNA, one strand shown
# T11 sequence: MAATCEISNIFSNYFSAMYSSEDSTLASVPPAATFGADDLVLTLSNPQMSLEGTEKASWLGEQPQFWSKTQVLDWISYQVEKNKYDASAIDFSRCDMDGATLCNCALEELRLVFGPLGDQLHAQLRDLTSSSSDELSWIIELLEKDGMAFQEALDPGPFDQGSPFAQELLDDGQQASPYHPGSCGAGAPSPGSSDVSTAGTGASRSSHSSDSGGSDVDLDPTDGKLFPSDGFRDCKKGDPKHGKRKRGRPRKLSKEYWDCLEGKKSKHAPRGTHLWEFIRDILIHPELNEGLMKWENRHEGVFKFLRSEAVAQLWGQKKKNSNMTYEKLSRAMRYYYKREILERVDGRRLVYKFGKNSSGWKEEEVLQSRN
# In short: as §1
# ETV1 = ETV1 (Homo sapiens, UniProt P50549 1-477); conditions: protein: recombinant; tags: N-terminal GST; dsDNA, one strand shown
# Sequence of ETV1 (P50549 whole entry): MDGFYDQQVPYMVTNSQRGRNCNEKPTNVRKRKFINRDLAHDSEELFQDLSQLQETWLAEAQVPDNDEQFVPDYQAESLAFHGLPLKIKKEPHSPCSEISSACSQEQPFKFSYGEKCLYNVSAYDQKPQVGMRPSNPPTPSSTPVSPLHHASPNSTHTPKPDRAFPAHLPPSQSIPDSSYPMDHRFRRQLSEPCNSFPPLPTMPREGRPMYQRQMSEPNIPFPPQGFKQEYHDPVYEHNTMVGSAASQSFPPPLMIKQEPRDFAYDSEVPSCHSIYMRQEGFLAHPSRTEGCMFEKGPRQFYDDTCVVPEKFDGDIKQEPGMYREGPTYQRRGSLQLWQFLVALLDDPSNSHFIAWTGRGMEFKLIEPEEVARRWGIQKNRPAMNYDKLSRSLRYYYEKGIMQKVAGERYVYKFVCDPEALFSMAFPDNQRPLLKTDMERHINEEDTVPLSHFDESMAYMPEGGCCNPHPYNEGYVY
# In short: as §1
sequence,measurement,setting,value
AACAAG,binding signal,FLI1,"1.08 fold enrichment (6-mer frequency, TF over GST control)"
same,binding signal,ELK1,"1.08 fold enrichment (6-mer frequency, TF over GST control)"
same,binding signal,GABPA,"1.15 fold enrichment (6-mer frequency, TF over GST control)"
same,binding signal,ERG,"1.14 fold enrichment (6-mer frequency, TF over GST control)"
same,binding signal,ELF1,"1.13 fold enrichment (6-mer frequency, TF over GST control)"
same,binding signal,EHF,"1.17 fold enrichment (6-mer frequency, TF over GST control)"
same,binding signal,SPI1,"1.04 fold enrichment (6-mer frequency, TF over GST control)"
same,binding signal,SPIB,"1.06 fold enrichment (6-mer frequency, TF over GST control)"
same,binding signal,ELK3,"1.22 fold enrichment (6-mer frequency, TF over GST control)"
same,binding signal,FEV,"1.03 fold enrichment (6-mer frequency, TF over GST control)"
same,binding signal,ETV5,"1.14 fold enrichment (6-mer frequency, TF over GST control)"
same,binding signal,HSF1,"1.03 fold enrichment (6-mer frequency, TF over GST control)"
same,binding signal,SPIC,"1.15 fold enrichment (6-mer frequency, TF over GST control)"
same,binding signal,ELF4,"1.17 fold enrichment (6-mer frequency, TF over GST control)"
same,binding signal,ELK4,"1.01 fold enrichment (6-mer frequency, TF over GST control)"
same,binding signal,ETV2,"1 fold enrichment (6-mer frequency, TF over GST control)"
same,binding signal,ELF3,"1.26 fold enrichment (6-mer frequency, TF over GST control)"
same,binding signal,ETV1,"1.13 fold enrichment (6-mer frequency, TF over GST control)"
